# Screening results as filed in PubChem BioAssay.
# In the library only some 6.2% were active in any assay of this set; here they are far more common.
# Marburg entry inh – qHTS for inhibitors of binding or entry into cells for Marburg Virus. Marburg virus pseudotyped entry inhibition, cell reporter. Potency, µM (series often up to 37.8 µM), for inactives: at the top dose activity change, negative = inhibition, most hits filed as inhibitors. 300,000 tested, 1.8% active; calls by dose curve; tested in HEK293 cells; note: potency is the fitted concentration of half-maximal effect
# FMDV antiviral – High Throughput Screening for Foot and Mouth Disease Virus Antivirals | Potency, µM (series often up to 57.9 µM), for inactives: top-dose activity change, negative = inhibition, most hits filed as inhibitors | 410,000 tested, 1.2% active | FMDV antiviral cell-based qHTS; calls by dose curve; tested in HEK293T cells; note: read-out not given here; potency is the fitted concentration of half-maximal effect; nearly all actives have a fitted effect of over 45% in size
# HCMV inh – qHTS Assay for inhibitors of the human cytomegalovirus (HCMV); HFF cells, HCMV-luciferase reporter, 72 h; hits give low values; activity change, negative = inhibition, % at 57.5 µM; 410,000 tested, 4.5% active; in the data active = activity change below about -60%; inconclusive = no clear call, values can overlap the other calls; inactive = above about -39%
#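 HFF cells seeded 16 h at 37C, treated with compounds, infected with luciferase-reporter HCMV at MOI 1 PFU/cell; luciferase read at 72 h post infection, normalized to buffer-only and Salinomycin controls.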
# LASV entry inh – qHTS for Inhibitors of binding or entry into cells for Lassa Virus | Lassa virus pseudotype entry inhibition, cell reporter | Potency, µM (doses to about 37.9 µM), for the others: at the top dose activity change, negative = inhibition, usual class: inhibitors | 300,000 tested, 1.2% active | AID 540256, 2011; calls by dose curve; tested in HEK293 cells; note: potency is the fitted concentration of half-maximal effect; nearly all actives have a fitted effect of over 50% in size
# An asterisk follows results filed as active; u = inconclusive; x = no result given; [ ] = dose if it differs, or a comment. % is set by controls: 0 for no effect and ±100 for the full control effect.
SMILES,Marburg entry inh,FMDV antiviral,HCMV inh,LASV entry inh
Cc1cccc(N(C(=O)C(F)(F)F)C(C(=O)NC2CCCCC2)c2cccs2)c1 (configuration not stated),u,32%,-19,-1%
O=C(Nc1ccc(Cl)c(Cl)c1)Nc1ccc(Br)cc1F,u,u,-99*,u
O=C(c1ccc(Cl)cc1)C(CN1CCCC1)c1ccccc1 (configuration not stated),x,25µM*,-101*,x
CCn1c2ccccc2c2cnc(N=CN(C)C)c(C#N)c21,u,u,-70*,-8%
COc1ccccc1C1CN(Cc2cnn(C)c2)Cc2ccccc2O1 (configuration not stated),x,2%,x,x
CC(C)Cn1nc(NC(=O)c2cccc(Cl)c2)c2cc3ccccc3nc21,u,-7%,28,7%[46.1 µM]
S=C1NCCN1c1ccc(Cl)cc1,x,x,-19,x
Cc1cc(Nc2ccccc2)nc(NCc2ccccc2)n1,u,-19%,-66*,u
O=C1c2cccc3cccc(c23)C(=O)N1c1nccs1,u,-15%,-22,11%
COc1ccc(OC[C@@H]2CC3[C@@H](CC[C@@H](C)[C@H]3c3ccc(Br)cc3)C(=O)O2)cc1 (some centres not stated),-5%[14.2 µM],x,x,u
CC[n+]1c(/C=C/c2ccc(OC)c(OC)c2)ccc2ccccc21,x,76%,47,x
Cc1ccc(NC(=S)N(CCCN2CCCC2)Cc2cccn2Cc2ccc(Cl)cc2)cc1Cl,8.9µM*,-22%,-12,1.1µM*
O=c1[nH]c(CSc2ccccn2)nc2c1oc1ccccc12,u,-29%,-23,5.6µM*
CCc1cccc2c(C(=O)CCl)c[nH]c12,u,28µM*,9,-22%[46.1 µM]
CSc1ccc(CNC(=O)c2ccc3c(c2)N(C)C(=O)C2CCCCN32)cc1 (configuration not stated),x,17%,1,29%[46.1 µM]
CCc1sc(C(=O)Nc2ccccc2N2CCOCC2)cc1C,-26%[46.1 µM],-11%,-75*,-14%[46.1 µM]
CCCN(C(=O)c1cc(S(=O)(=O)N2CCc3ccccc32)cn1C)c1ccc(OCC)cc1,x,-8%,-75*,17%[46.1 µM]
COc1ccc(CN2CCN(C(=O)C3CCC(CNS(=O)(=O)c4ccccc4)CC3)CC2)c(OC)c1OC (configuration not stated),u,u,-102*,-7%[46.1 µM]
CCCc1cc(=O)[nH]c(SCC(=O)Nc2sc(C(N)=O)c(C)c2C(=O)OCCOC)n1,x,0%,-62*,x
COc1ccc(C(=O)c2coc3c2C(=O)C(=O)c2ccccc2-3)cc1,u,41%,68,11µM*
Cc1cccc(Cn2c(NCCO)nc3c2c(=O)n(C)c(=O)n3C)c1,u,u,-75*,-29%
Cc1ccc2c(c1)C(=O)C(=O)N2CC1COc2ccccc2O1 (configuration not stated),u,-8%,-67*,-22%[46.1 µM]
COc1cc(C(=O)Nc2ccc(S(=O)(=O)N(C)c3ccccc3)cc2)cc(OC)c1OC,u,-3%,-21,u
Nc1cc(S(=O)(=O)Nc2ccc(Cl)cc2)ccc1N1CCOCC1,u,-9%,-72*,u
CCOc1ccc(-c2cc3nc(C4CCN(C(=O)OC(C)(C)C)CC4)c(C(=O)Nc4cc(OC)ccc4OC)cn3n2)cc1,u,-6%,12,-24%[46.1 µM]
SMILES,Marburg entry inh,FMDV antiviral,HCMV inh,LASV entry inh
O=C(Nc1ccc2oc(-c3ccccc3F)nc2c1)c1ccc2c(c1)OCCO2,u,35µM*,u,0%
O=C(Cn1ncc(Cl)c(Cl)c1=O)N1CCc2ccccc21,u,u,-95*,u
Cc1nn(-c2ccccc2)c(C)c1/C=N/n1c(-c2ccncc2)n[nH]c1=S,u,-9%,-74*,u
COc1ccccc1CNC(=O)C1CCCN(S(=O)(=O)c2ccc3c(c2)CCCN3C(C)=O)C1 (configuration not stated),x,u,1,u
O=C(c1ccncc1)N1CCC2(CC1)CN(c1ccncc1)C2,x,-3%,x,x
C=CCn1c(N2CCN(c3ccc(OC)cc3)CC2)nc2c1c(=O)n(C)c(=O)n2C,u,28µM*,-21,u
COc1ccc(CCNc2cc(C)nc3c(-c4ccc(Cl)cc4)cnn23)cc1OC,-11%,-28%,34,-4%
C[N+]1(C)CCO[C@@](O)(c2ccc(-c3ccc([C@]4(O)C[N+](C)(C)CCO4)cc3)cc2)C1,16%,x,x,x
CN(c1ccc(NC(=O)Nc2ccc(OC(F)(F)F)cc2)cc1)c1ccnc(Nc2cccc(S(N)(=O)=O)c2)n1,x,x,x,25µM*
COc1cccc(NC(=O)Cn2c(=O)n(-c3ccc(C)cc3)c(=O)c3ccc(C(=O)NCc4ccco4)cc32)c1,-24%[46.1 µM],5%,-35,-29%[46.1 µM]
CSc1nc(-c2ccc(Cl)cc2)c(C#N)c(=O)[nH]1,12%[46.1 µM],-13%,-76*,-17%
